The whole screen tested about 5,500 compounds, of which about 2,000 (36%) were called active. Inconclusive results (about 18%) are left out. Rule as the data show it: active = normalized growth mostly below about 0.91 (no sharp cut-off); inconclusive = no clear call, values can overlap the other calls; inactive = mostly above about 0.92. The list shows a part of the results.
Assay: chemical genetic growth profiling, strain panel (AID 1159580);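 also: tested at 20 µM; growth read once vehicle control cultures reached saturation at 30 °C; 1 = growth at the plate median or of vehicle wells; lower values mean less growth of the strain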
Conditions: S. cerevisiae deletion strains, growth OD
[1] = locus YHR030C, strain SLT2, active compounds read low
[2] = locus YHR079C, strain IRE1, active compounds read low
[3] = locus YJL095W, strain BCK1, active compounds read low
[4] = locus YJR066W, strain TOR1, active compounds read low
[5] = locus YLR113W, strain HOG1, active compounds read low
[6] = locus YNL183C, strain NPR1, active compounds read low
[7] = locus YOR231W, strain MKK1, active compounds read low
[8] = locus YPL256C, strain CLN2, active compounds read low

Measured: normalized growth

CC1(C)O[C@@H]2[C@@H](CO[C@@]3(COS(N)(=O)=O)OC(C)(C)O[C@@H]23)O1
inactive: locus YAL021C, strain ccr4, active compounds read low 1.03 | locus YAL026C, strain drs2, active compounds read low 1.03 | locus YAL030W, strain snc1, active compounds read low 1.01 | locus YBL061C, strain skt5, active compounds read low 1.01 | locus YBR009C, strain hhf1, active compounds read low 0.983 | locus YBR023C, strain chs3, active compounds read low 1.02 | locus YBR171W, strain sec66, active compounds read low 1.01 | locus YBR231C, strain swc5, active compounds read low 0.981 | locus YBR279W, strain paf1, active compounds read low 1.02 | locus YCL011C, strain gbp2, active compounds read low 1.01 | locus YCL016C, strain dcc1, active compounds read low 1.04 | locus YCL069W, strain vba3, active compounds read low 1.01 | locus YCR088W, strain abp1, active compounds read low 1.01 | locus YDL005C, strain med2, active compounds read low 1.02 | locus YDL040C, strain nat1, active compounds read low 0.997 | locus YDR001C, strain nth1, active compounds read low 1 | locus YDR069C, strain doa4, active compounds read low 0.994 | locus YDR137W, strain rgp1, active compounds read low 1.08 | locus YDR159W, strain sac3, active compounds read low 0.94 | locus YDR195W, strain ref2 0.987 | locus YDR297W, strain sur2, active compounds read low 0.992 | locus YDR334W, strain swr1, active compounds read low 1.02 | locus YDR335W, strain msn5, active compounds read low 1.02 | locus YDR392W, strain spt3, active compounds read low 1.01 | locus YEL003W, strain gim4, active compounds read low 0.99 | locus YEL037C, strain rad23, active compounds read low 1 | locus YEL061C, strain CIN8 (second series), active compounds read low 1 | locus YER015W, strain faa2, active compounds read low 1.01 | locus YER016W, strain bim1, active compounds read low 1.04 | locus YER111C, strain swi4, active compounds read low 1.02 | locus YER155C, strain BEM2 (second series), active compounds read low 1.02 | locus YFR010W, strain ubp6, active compounds read low 0.983 | locus YGL167C, strain pmr1, active compounds read low 1.01 | locus YGL173C, strain kem1, active compounds read low 0.998 | locus YGL227W, strain vid30, active compounds read low 1.01 | locus YGL240W, strain doc1, active compounds read low 0.991 | locus YGL253W, strain hxk2, active compounds read low 1 | locus YHR013C, strain ard1, active compounds read low 1.07 | locus YHR027C, strain rpn1, active compounds read low 1.01 | [1] 0.98 | [2] 0.965 | locus YHR142W, strain chs7, active compounds read low 1.02 | locus YJL092W, strain hpr5, active compounds read low 1.01 | locus YJL095W, strain BCK1 (second series), active compounds read low 1.01 | [3] 0.974 | locus YJL115W, strain asf1, active compounds read low 1.01 | locus YJL129C, strain trk1, active compounds read low 1.01 | locus YJL154C, strain vps35, active compounds read low 1 | locus YJL164C, strain tpk1, active compounds read low 0.988 | locus YJL166W, strain qcr8, active compounds read low 0.985 | locus YJL187C, strain SWE1, active compounds read low 0.992 | [4] 0.942 | locus YKL160W, strain elf1, active compounds read low 1.05 | locus YKR026C, strain gcn3, active compounds read low 1 | locus YKR091W, strain srl3, active compounds read low 0.999 | locus YLL001W, strain dnm1, active compounds read low 0.987 | locus YLL026W, active compounds read low 1 | locus YLL041C, strain sdh2, active compounds read low 0.991 | locus YLR027C, strain aat2, active compounds read low 1.01 | [5] 0.964 | locus YLR221C, strain rsa3, active compounds read low 0.992 | locus YLR258W, strain gsy2, active compounds read low 1.02 | locus YLR262C, strain YPT6 (second series), active compounds read low 1.01 | locus YLR320W, strain mms22, active compounds read low 0.956 | locus YLR342W, strain FKS1, active compounds read low 1.03 | locus YLR357W, strain rsc2, active compounds read low 1 | locus YLR370C, strain arc18, active compounds read low 1.01 | locus YLR384C, strain iki3, active compounds read low 1.03 | locus YML120C, strain ndi1, active compounds read low 0.999 | locus YMR058W, strain fet3, active compounds read low 1.01 | locus YMR125W, strain sto1, active compounds read low 1 | locus YMR129W, active compounds read low 1 | locus YMR205C, strain PFK2, active compounds read low 0.981 | locus YMR231W, strain pep5, active compounds read low 1 | locus YNL071W, strain lat1, active compounds read low 1.01 | [6] 0.902 | locus YNL209W, strain ssb2, active compounds read low 1.01 | locus YNL248C, strain rpa49, active compounds read low 1.03 | locus YNL322C, strain KRE1 (second series), active compounds read low 1.01 | locus YNR049C, strain mso1, active compounds read low 0.99 | locus YOR001W, strain rrp6, active compounds read low 0.965 | locus YOR070C, strain gyp1, active compounds read low 1.01 | locus YOR080W, strain dia2, active compounds read low 1.02 | locus YOR083W, strain WHI5, active compounds read low 0.996 | locus YOR106W, strain vam3, active compounds read low 1.04 | [7] 0.977 | locus YOR265W, strain rbl2, active compounds read low 1 | locus YOR270C, strain vph1, active compounds read low 1.06 | locus YOR290C, strain snf2, active compounds read low 1.06 | locus YPL051W, strain arl3, active compounds read low 1.07 | locus YPL078C, strain atp4, active compounds read low 1.04 | locus YPL106C, strain sse1, active compounds read low 1.07 | locus YPL240C, strain hsp82, active compounds read low 1.01 | [8] 0.95

CC(=O)C(Sc1nc2ccccc2s1)C(C)=O
inactive: locus YAR019C, strain CDC15, active compounds read low 0.896 | locus YBL105C, strain PKC1, active compounds read low 0.919 | locus YBR135W, strain CKS1, active compounds read low 0.915 | locus YBR136W, strain MEC1, active compounds read low 0.923 | locus YBR160W, strain CDC28, active compounds read low 0.909 | locus YDL017W, strain CDC7, active compounds read low 0.919 | locus YDL028C, strain MPS1, active compounds read low 0.906 | locus YDL101C, strain DUN1, active compounds read low 0.979 | locus YDL108W, strain KIN28, active compounds read low 0.93 | locus YDL132W, strain cdc53, active compounds read low 0.91 | locus YDL214C, strain PRR2, active compounds read low 0.713 | locus YDR052C, strain DBF4, active compounds read low 0.916 | locus YDR054C, strain cdc34, active compounds read low 0.906 | locus YDR226W, strain ADK1, active compounds read low 0.937 | locus YDR477W, strain SNF1, active compounds read low 0.778 | locus YER133W, strain GLC7, active compounds read low 0.812 | locus YFL009W, strain cdc4, active compounds read low 0.892 | locus YFL029C, strain CAK1, active compounds read low 0.9 | locus YFR003C, strain YPI1, active compounds read low 0.926 | locus YFR019W, strain FAB1, active compounds read low 0.836 | locus YFR028C, strain CDC14, active compounds read low 0.922 | locus YGR040W, strain KSS1, active compounds read low 0.798 | locus YGR052W, strain FMP48, active compounds read low 0.667 | [2] 0.547 | locus YHR082C, strain KSP1, active compounds read low 0.785 | locus YHR205W, strain SCH9, active compounds read low 0.948 | locus YIL147C, strain SLN1, active compounds read low 0.921 | [3] 0.521 | locus YJL128C, strain PBS2, active compounds read low 0.918 | locus YJR016C, strain ILV3, active compounds read low 0.916 | locus YJR066W, strain TOR1 (second series), active compounds read low 0.795 | [4] 0.682 | locus YKL048C, strain ELM1, active compounds read low 0.929 | locus YKL101W, strain HSL1, active compounds read low 0.866 | locus YKL193C, strain SDS22, active compounds read low 0.907 | locus YKL203C, strain TOR2, active compounds read low 0.879 | locus YLR133W, strain CKI1, active compounds read low 0.765 | locus YLR403W, strain SFP1, active compounds read low 0.764 | locus YML070W, strain DAK1, active compounds read low 0.699 | locus YMR001C, strain CDC5, active compounds read low 0.91 | locus YMR205C, strain PFK2 (second series), active compounds read low 0.749 | locus YMR277W, strain FCP1, active compounds read low 0.892 | locus YNL020C, strain ARK1, active compounds read low 0.739 | locus YNL161W, strain CBK1, active compounds read low 0.906 | locus YNL207W, strain RIO2, active compounds read low 0.937 | locus YNL222W, strain SSU72, active compounds read low 0.907 | locus YNL307C, strain MCK1 (second series), active compounds read low 0.807 | locus YOL078W, strain AVO1, active compounds read low 0.908 | locus YOL136C, strain PFK27, active compounds read low 0.694 | locus YOR061W, strain CKA2, active compounds read low 0.752 | locus YOR119C, strain RIO1, active compounds read low 0.827 | [7] 0.591 | locus YOR329C, strain SCD5, active compounds read low 0.925 | locus YPL031C, strain PHO85, active compounds read low 0.729 | locus YPL153C, strain RAD53, active compounds read low 0.734 | locus YPL204W, strain HRR25, active compounds read low 0.757 | locus YPL209C, strain IPL1, active compounds read low 0.914 | locus YPR025C, strain CCL1, active compounds read low 0.916 | locus YPR106W, strain ISR1, active compounds read low 0.945 | locus YPR111W, strain DBF20, active compounds read low 0.946 | strain NNK1, active compounds read low 0.948 | strain TSCII, active compounds read low 0.891
active: locus YER123W, strain YCK3, active compounds read low 0.595 | locus YGR092W, strain DBF2, active compounds read low 0.343 | [1] 0.63 | locus YJL157C, strain FAR1, active compounds read low 0.68 | locus YKL067W, strain YNK1, active compounds read low 0.694 | [5] 0.591 | locus YNL006W, strain LST8, active compounds read low 0.901 | [6] 0.561 | [8] 0.6

— PubChem BioAssay AID1159580 (chemical genetic matrix, 2015)
